Reference: PubChem BioAssay (NCATS)
Several values for one entry are separate records, joined by “and”; a condition that tells them apart may be missing. Identical values can stand only once. Records with an inconclusive call do not appear. A number with no mark means an inactive call. Activity calls are given as the source filed them. Calls follow the shape of the dose curve; as a rule, active = well fitted curve in the direction sought with a large enough effect; inconclusive = small, poorly fitted or top-dose-only effect, or another doubt; inactive = no such curve, though single readings can be large; an effect the other way counts as inactive or inconclusive.

What was measured:
[1] = Viability qHTS for spleen associated tyrosine kinase inhibitor (SYKi) naive MV4-11 cells (AID 1963823); conditions: MV4-11 AML viability, CellTiter-Glo luminescence, 72 h; series mostly up to 45 µM; also: nearly all actives have a fitted effect of over 40% in size
Outline: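 SYKi-naive MV4-11 AML cells, 500 per well, were exposed to library compounds for 72 hr at 37 C, 5% CO2. Viability was then read by CellTiter-Glo luminescence after 10 min at room temperature.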

[2] = Viability qHTS for spleen associated tyrosine kinase inhibitor (SYKi) drug resistant MV4-11 cells (AID 1963824); conditions: SYKi-resistant MV4-11 viability, CellTiter-Glo, 72 h; series mostly up to 45 µM; also: nearly all actives have a fitted effect of over 35% in size
Outline: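 SYK inhibitor-resistant MV4-11 AML cells, 500 per well, added to predispensed compounds and incubated 72 hr at 37 C, 5% CO2. Viability measured by CellTiter-Glo luminescence after 10 min at room temperature.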

[3] = Cellular viability qHTS for adrenocortical cancer (ACC) cell line NCI-H295R (AID 1963990); conditions: CellTiter-Glo ATP luminescence, 48 h; series mostly up to 46.1 µM; also: nearly all actives have a fitted effect of over 60% in size
Outline: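 IC50 and maximal efficacy derive from four-parameter logistic modelling of titration curves, with reads scaled between DMSO-only wells (0%) and doxorubicin hydrochloride (100% inhibition). Compounds spanned up to 46 uM over 48 h.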

[4] = Cellular viability qHTS for adrenocortical cancer (ACC) cell line SW-13 (AID 1963989); conditions: SW-13 ACC cells viability, CellTiter-Glo, 48 h; activity (max response): hits give low values; also: nearly all actives have a fitted effect of over 65% in size;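 as to activity (max response): cells grown in serum-free medium with ITS supplement; % is scaled to controls: 0 for no effect and ±100 for the full control effect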
Outline: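 Luminescent ATP read-out (CellTiter-Glo, 20 min at room temperature) measured metabolically competent SW-13 cells after 48 h compound treatment. Final concentrations spanned up to 46 uM; bortezomib served as positive control.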
Potency is read from the fitted curve at half-maximal effect.

| Compound | Potency [1] | Potency [2] | Potency [3] | activity (max response) [4] | Potency [4] |
| --- | --- | --- | --- | --- | --- |
| CCOC(=O)[C@H](CCc1ccccc1)N[C@@H](C)C(=O)N(CC(=O)O)C1Cc2ccccc2C1 | inactive | inactive | inactive | – | – |
| O=C(OCCN1CCOCC1)c1cccnc1Nc1cccc(C(F)(F)F)c1 | inactive | inactive | inactive | -11.8% | – |
| CCn1ccnc1CC1COc2ccccc2O1 (configuration not stated) | inactive | inactive | inactive | 8.12% | – |
| NS(=O)(=O)OC[C@@H]1C[C@@H](n2ccc3c(N[C@H]4CCc5ccccc54)ncnc32)C[C@@H]1O | 103 nM (active) and 164 nM (active) | 73.1 nM (active) and 82 nM (active) and 74.2 nM (active) | 708 nM (active) | – | – |
| CCN(CC)CCNc1ccc(C)c2sc3ccccc3c(=O)c12 | 5250 nM (active) | 7420 nM (active) | 15800 nM (active) | – | 25100 nM (active) |
| C[C@H]1COCCN1c1cc(C2(S(=O)(=O)C3CC3)CC2)nc(-c2ccc(NC(=S)NCCO)cc2)n1 | 18.4 nM (active) | 73.1 nM (active) | 1120 nM (active) | – | 316 nM (active) |
| CC1(C)S[C@@H]2[C@H](NC(=O)Cc3ccccc3)C(=O)N2[C@H]1C(=O)O (tested in a mixture with another compound) | inactive | inactive | inactive | 7.44% | – |
| O=C(Nc1ccc(Oc2ccc(Cl)cc2)c(Cl)c1)c1cc(I)cc(I)c1O | inactive | inactive | 20600 nM (active) | – | – |
| C=CCNC1=C2CC(C)CC(OC)C(O)C(C)/C=C(\C)C(OC(N)=O)C(OC)/C=C/C=C(\C)C(=O)NC(=CC1=O)C2=O (configuration not stated) | 93.4 nM (active) | 332 nM (active) | 10000 nM (active) | – | – |
